FMDV inh = High Throughput Screening for Foot and Mouth Disease Virus Antivirals; FMDV antiviral cell-based qHTS; Potency, µM (highest dose often 57.9 µM), usual class: inhibitors; actives 1.2% (n = 410,000); AID 1159524, 2015; calls by dose curve; tested in HEK293T cells; also: read-out not given here; nearly all actives have a fitted effect of over 45% in size
Marburg entry inh = qHTS for inhibitors of binding or entry into cells for Marburg Virus | Marburg virus pseudotyped entry inhibition, cell reporter | Potency, µM (doses to about 37.8 µM), hits mostly inhibitors | actives 1.8% (n = 300,000); calls by dose curve; tested in HEK293 cells
Shiga toxin inh = A qHTS for Small Molecule Inhibitors of Shiga Toxin. actives 9.2% (n = 290,000). inhibition, % at 38.7 µM. AID 2315, 2010. Vero cells, Shiga toxin protein synthesis inhibition reporter; in the data active = inhibition mostly above about 28%, no sharp cut-off; inactive = mostly below about 43%
HCV inhibitor = qHTS Assay for Inhibitors of Hepatitis C Virus (HCV); Huh7.5.1 HCVcc-Cre infection, luciferase reporter, 44 h; Potency, µM (top dose mostly 41.8 µM), hits mostly inhibitors; actives 3.4% (n = 340,000); active = well fitted inhibition curve with a large enough effect; inconclusive = small, poorly fitted or top-dose-only effect, or another doubt; inactive = no such curve, though single readings can be large or run the other way
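Reporter virus HCVcc-Cre (~0.5 moi) infects cells exposed to compound; seeding density 1,000 cells/well with 4 h settling beforehand. Luminescence, 15 sec read, taken 44 h post-infection following a 15 min RT substrate incubation.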
Cycloheximide cs = Cycloheximide Counterscreen for Small Molecule Inhibitors of Shiga Toxin. max response, %. cell reporter, cycloheximide protein synthesis inhibition counterscreen. AID 2314, 2010. actives 12% (n = 300,000); in the data active = max response mostly above about 13%, no sharp cut-off; inactive = mostly below about 14%; also: read at 38.3 µM for the half of the compounds with a filed dose
Lassa entry inh = qHTS for Inhibitors of binding or entry into cells for Lassa Virus. Lassa virus pseudotype entry inhibition, cell reporter. Potency, µM (series often up to 37.9 µM), usual class: inhibitors. actives 1.2% (n = 300,000). AID 540256, 2011; calls by dose curve; tested in HEK293 cells; also: nearly all actives have a fitted effect of over 50% in size
Large screens that a line does not name were inactive. Sampled rows, rich in hits. Any-hit rate of the full collection: about 13%.

Cc1ccccc1C[n+]1cccc2ccccc21	none (no result: Marburg entry inh, Shiga toxin inh, Cycloheximide cs, Lassa entry inh)
COc1cc(C2C(=O)N(C3CCCCC3)CC(=O)N2Cc2ccc(C)cc2)ccc1OC(C)C (stereo unspecified)	Lassa entry inh inconclusive (no result: Marburg entry inh, Shiga toxin inh, HCV inhibitor, Cycloheximide cs)
Fc1ccc(-c2nc3c(Cl)cc(C(F)(F)F)cn3c2Cc2ccccc2)cc1	none (no result: Marburg entry inh, Shiga toxin inh, HCV inhibitor, Cycloheximide cs, Lassa entry inh)
CCc1nnc2c3cnn(-c4ccccc4)c3ncn12	Shiga toxin inh 67, Cycloheximide cs 28, Lassa entry inh inconclusive
O=c1[nH]cc(C=NNc2ccccc2)c(=O)[nH]1	none (no result: Marburg entry inh, Shiga toxin inh, HCV inhibitor, Cycloheximide cs, Lassa entry inh)
Cc1ccc(C(=O)N/C(=C\c2sccc2C)C(=O)NCc2ccco2)cc1	none
CCOC(=O)COc1cccc2c(=O)n(CC(=O)NCc3ccc(F)cc3)ccc12	none (no result: Marburg entry inh, Lassa entry inh)
N#CCCN1CCN(C(=S)c2ccc(-c3cc(Cl)ccc3Cl)o2)CC1	FMDV inh inconclusive, Marburg entry inh inconclusive
COc1cc(NC(=O)c2cccs2)cc(OC)c1	Shiga toxin inh active, Cycloheximide cs 14.9
COc1ccccc1CC(=O)O/N=C(\N)c1cccc([N+](=O)[O-])c1	Marburg entry inh inconclusive, Lassa entry inh inconclusive
CNC(=S)N/N=C/c1cc(Br)c(OCc2ccncc2)c(OC)c1	none (no result: Marburg entry inh, Shiga toxin inh, Lassa entry inh)
O=C(Nc1ccc(Cl)cc1)Nc1nnc(-c2ccncc2)s1	FMDV inh inconclusive, Marburg entry inh inconclusive, HCV inhibitor inconclusive, Lassa entry inh 3.98µM
COc1cccc(C(C(=O)NC(C)(C)C)N(Cc2ccco2)C(=O)CCC(=O)Nc2cc(C)on2)c1OC (stereo unspecified)	Marburg entry inh inconclusive
CSc1cccc(NC(=O)c2ccco2)c1	Shiga toxin inh 107.7, Cycloheximide cs 30.5
Cc1ccc(S(=O)(=O)N(C)C)cc1NC(=O)COC(=O)c1cccs1	none (no result: Marburg entry inh, Shiga toxin inh, HCV inhibitor, Cycloheximide cs, Lassa entry inh)
C#CCSc1ncc(-c2ccccc2)cn1	Marburg entry inh inconclusive, Shiga toxin inh 76.6, Cycloheximide cs 43.6
Cn1c(=O)c(=O)n(C)c2cc(S(=O)(=O)CCC(=O)Nc3ccc(F)cc3)ccc21	none
O=C(N/N=C/c1cccc(Oc2ccccc2)c1)c1cccc(Br)c1	FMDV inh inconclusive, Marburg entry inh inconclusive, HCV inhibitor inconclusive, Lassa entry inh inconclusive
COC(=O)Cn1c(=NC(=O)CCS(=O)(=O)c2ccccc2)sc2c(OC)ccc(OC)c21	none (no result: Marburg entry inh, Lassa entry inh)
Cc1ccccc1N1CCN(C(=O)CN2C(=O)c3ccccc3C2=O)CC1	Shiga toxin inh 198, Cycloheximide cs 38 (no result: FMDV inh)
Cc1nc(-c2nc(-c3c(C(=O)NN)noc3C)cs2)cs1	Marburg entry inh inconclusive, Shiga toxin inh 65.5, Cycloheximide cs 27.8
Fc1cccc(F)c1/C=N/N1CCOCC1	none
CC(=O)OC1CCC2(C)C(CCC3C4CC=C(C(C)=O)C4(C)OC(=O)CC32)C1 (stereo unspecified)	FMDV inh 12.6µM (no result: Marburg entry inh, Shiga toxin inh, HCV inhibitor, Cycloheximide cs, Lassa entry inh)
Cc1ccc2onc(CC(=O)N3CCN(c4cccc(C)c4C)CC3)c2c1	none (no result: Marburg entry inh, Shiga toxin inh, HCV inhibitor, Cycloheximide cs)
CC1(C)CN=C(Nc2nc3ccccc3s2)S1	Marburg entry inh inconclusive, Shiga toxin inh 77, Cycloheximide cs 38
CC(C)c1ccc(NC(=O)[C@H](NC(=O)[C@@H]2Cc3ccccc3CN2)c2ccccc2)cc1	Marburg entry inh 4µM, Cycloheximide cs 34
CCOC(=O)c1nn(-c2ccc(C)c(C)c2)cc1O	Shiga toxin inh 94, Cycloheximide cs 42
N#Cc1ccsc1NC(=O)c1ccc2ncsc2c1	none (no result: Marburg entry inh, Shiga toxin inh, HCV inhibitor, Cycloheximide cs, Lassa entry inh)
CC(C)(C)N(Cc1ccccc1)C(=O)CN1C(=O)c2ccccc2C1=O	Shiga toxin inh 55, Cycloheximide cs 38
Clc1ccc(Nc2nc(NCCN3CCOCC3)nc(N3CCOCC3)n2)cc1	Marburg entry inh 2.82µM, Lassa entry inh inconclusive
O=C(Nc1ccc(C(F)(F)F)cc1)c1cnc(N2CCN(c3ccccn3)CC2)c2ccccc12	FMDV inh 7.1µM
COc1ccc(S(=O)(=O)N2N=C(c3cccc(NS(C)(=O)=O)c3)CC2c2ccco2)cc1 (stereo unspecified)	none (no result: Marburg entry inh, Lassa entry inh)
Cn1c(=O)n(CC(=O)Nc2cccnc2)c2ccccc21	none (no result: Shiga toxin inh, Cycloheximide cs)
Cc1cccc(C(=O)O/N=C2\CCSc3ccc(C)cc32)c1	none
COc1ccc(CC(=O)NCCCCc2ccccc2)cc1OC	Marburg entry inh inconclusive (no result: Shiga toxin inh, Cycloheximide cs)
CCCCOc1ccc(N(CC(=O)NC(C)(C)CC)C(=O)CCC(=O)Nc2ccccn2)cc1	Marburg entry inh 8.9µM, Lassa entry inh inconclusive
COc1ccccc1OCCNC(=O)c1ccc2c(c1)CCC2	Marburg entry inh inconclusive, Shiga toxin inh 64.5, Cycloheximide cs 23.6
NC(=O)c1ccc(NC(=O)CSc2nnc(C3CC3)n2C2CC2)cc1	none (no result: Shiga toxin inh, Cycloheximide cs)
CC(C)c1cc(C(F)(F)F)n2nc(C(=O)Nc3ccc4c(c3)OCO4)cc2n1	HCV inhibitor 13µM
Cc1ccc(-c2csc3nc(CSc4nnc(-c5ccc(Cl)cc5)n4C)[nH]c(=O)c23)cc1	HCV inhibitor inconclusive, Cycloheximide cs 12.9
CCN(CC)CCNC(=O)c1cc2c(-c3cccc(OC)c3)nn(C)c2s1	Marburg entry inh inconclusive, HCV inhibitor 12.6µM
C=C(C)CNC(=S)N=Nc1c(O)[nH]c2ccc([N+](=O)[O-])cc12	HCV inhibitor 25.1µM
CN(C)S(=O)(=O)Oc1cccc(C(=O)Nc2ccc(Cl)c(Cl)c2)c1	Shiga toxin inh 117.3, HCV inhibitor inconclusive, Cycloheximide cs 71.7, Lassa entry inh inconclusive
CCCOc1ccc(-c2c(=O)n(O)c3ccccc3[n+]2[O-])cc1	Marburg entry inh inconclusive, Cycloheximide cs 29 (no result: Shiga toxin inh)
Cc1cc(C(=O)NNC(=O)c2cccc(Cl)c2)no1	none (no result: Marburg entry inh, Lassa entry inh)
Oc1cnn(-c2ccccc2)c1	Marburg entry inh inconclusive, Cycloheximide cs 15.5
Cc1cc(CCNC=O)c(C)c2c1sc1ccccc12	HCV inhibitor inconclusive (no result: Shiga toxin inh, Cycloheximide cs)
Cc1ccc(CCNC(=O)c2cc(-c3ccccc3)n[nH]2)cc1	none (no result: Marburg entry inh, Shiga toxin inh, HCV inhibitor, Cycloheximide cs)
Cn1cc(C(=O)N/N=C/c2c(O)ccc3ccccc23)ccc1=O	HCV inhibitor 4.5µM (no result: Marburg entry inh, Lassa entry inh)
CCN(CC)CCCN=C(C)C1=C(O)c2ccccc2C1=O	Lassa entry inh inconclusive
CCc1c(C)n2nc(C)cc2[nH]c1=O	none
O=C(Nc1ccc2ccccc2n1)c1ccccc1Cl	Shiga toxin inh 56, HCV inhibitor inconclusive, Cycloheximide cs 39 (no result: Marburg entry inh, Lassa entry inh)
CC(C)NC(=O)CC(=O)N/N=C/c1c(F)cccc1Cl	none
O=C(N/N=C/c1ccccc1C(F)(F)F)c1ccc2nc[nH]c2c1	Shiga toxin inh 29, Cycloheximide cs 49 (no result: Marburg entry inh, Lassa entry inh)

Screens deposited in PubChem by National Center for Advancing Translational Sciences (NCATS).
